Test results published in PubChem BioAssay (NCI).
The panel holds about 83,000 compounds, 20% with a hit somewhere; the sample as a whole holds those more often.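 Activity criterion: percent growth below 10, measured after cells in 96-well plates were exposed to a single compound concentration for 48 hours.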 Activity calls are given as the source filed them.

Legend:
Test in all cases: NCI-60 one-dose screen, 48 h (100 = growth as untreated, 0 = no growth, -100 = all killed)
Conditions in all cases: 10 µM unless noted
K-562 leukemia = system: K-562 leukemia
MALME-3M melanoma = system: MALME-3M melanoma
MDA-MB-231 breast = system: MDA-MB-231 breast
RXF 393 renal = system: RXF 393 renal
SF-268 CNS = system: SF-268 CNS
SF-295 CNS = system: SF-295 CNS
SF-539 CNS = system: SF-539 CNS
UACC-257 melanoma = system: UACC-257 melanoma
M14 melanoma = system: M14 melanoma
HCT-15 colon = system: HCT-15 colon

Measured: growth

Fc1ccc([C@@H]2CCNC[C@H]2COc2ccc3c(c2)OCO3)cc1
inactive: K-562 leukemia 51.7% | MALME-3M melanoma 78.4% | MDA-MB-231 breast 11.5% | RXF 393 renal 71.7% | SF-268 CNS 92.3% | SF-295 CNS 74.2% | SF-539 CNS 89.5% | UACC-257 melanoma 76.8% | M14 melanoma 49.7% | HCT-15 colon 85.8%

N#CCNc1ccccc1N
inactive: K-562 leukemia 97.3% | MALME-3M melanoma 96.2% | MDA-MB-231 breast 101% | RXF 393 renal 110% | SF-268 CNS 102% | SF-295 CNS 106% | SF-539 CNS 103% | UACC-257 melanoma 98.3% | HCT-15 colon 108%

c1ccc(Nc2nnc(-c3cc(-c4cccnc4)n(-c4ccccc4)n3)s2)cc1
active: HCT-15 colon 8.1%
inactive: K-562 leukemia 36.1% | MALME-3M melanoma 83.3% | MDA-MB-231 breast 35.6% | RXF 393 renal 71.8% | SF-268 CNS 113% | SF-295 CNS 40.8% | SF-539 CNS 104% | UACC-257 melanoma 139%

C[n+]1c2ccccc2c(Nc2ccc(N3CCCCC3)cc2)c2[nH]c3ccccc3c21
active: K-562 leukemia -74% | MALME-3M melanoma -77.8% | MDA-MB-231 breast -91.1% | RXF 393 renal -96.5% | SF-268 CNS -93.4% | SF-295 CNS -85.7% | SF-539 CNS -99.1% | UACC-257 melanoma -98.7% | HCT-15 colon -78.8%

CCCc1cccc(CCC)c1O
inactive: K-562 leukemia 104% | MALME-3M melanoma 131% | MDA-MB-231 breast 125% | RXF 393 renal 121% | SF-268 CNS 109% | SF-295 CNS 91.4% | SF-539 CNS 118% | UACC-257 melanoma 93.3% | HCT-15 colon 107%

O=C(Nc1cccc([N+](=O)[O-])c1)c1cccc(C(=O)Nc2cccc([N+](=O)[O-])c2)c1
inactive: K-562 leukemia 91.2% | MALME-3M melanoma 49.5% | MDA-MB-231 breast 83.1% | RXF 393 renal 29.4% | SF-268 CNS 30.2% | SF-295 CNS 67.3% | SF-539 CNS 84.3% | UACC-257 melanoma 77% | HCT-15 colon 85.5%

Nc1c2ccccc2nc2ccccc12 (tested in a mixture with another compound)
active: RXF 393 renal -2.81% | UACC-257 melanoma -11.3%
inactive: K-562 leukemia 15.3% | MALME-3M melanoma 27% | MDA-MB-231 breast 15.9% | SF-268 CNS 19.2% | SF-295 CNS 24.4% | SF-539 CNS 27.5% | M14 melanoma 17.1% | HCT-15 colon 14.7%

Clc1nc(Cl)c2ncn(-c3ccccc3)c2n1
inactive: K-562 leukemia 36.2% | MALME-3M melanoma 48.4% | MDA-MB-231 breast 63.1% | RXF 393 renal 56.1% | SF-268 CNS 68.8% | SF-295 CNS 106% | SF-539 CNS 85.2% | UACC-257 melanoma 67% | M14 melanoma 35.6% | HCT-15 colon 44.8%

C[C@]12CC[C@@H]3c4ccc(O)c([N+](=O)[O-])c4CC[C@H]3[C@@H]1CC[C@@H]2NS(=O)(=O)c1cccc(Br)c1
active: K-562 leukemia 8.39%
inactive: MALME-3M melanoma 31.1% | MDA-MB-231 breast 26.7% | RXF 393 renal 10.4% | SF-268 CNS 36.2% | SF-295 CNS 53.2% | SF-539 CNS 67.5% | UACC-257 melanoma 49.1% | HCT-15 colon 26.7%

O=C1OCC/C1=C\OCCCO/C=C1\CCOC1=O
inactive: K-562 leukemia 107% | MALME-3M melanoma 95.2% | MDA-MB-231 breast 107% | RXF 393 renal 117% | SF-268 CNS 109% | SF-295 CNS 106% | SF-539 CNS 105% | UACC-257 melanoma 106% | M14 melanoma 110% | HCT-15 colon 98.1%

CCN(CC)c1ccc(CN(CC(=O)c2ccc(Cl)c(Cl)c2)Cc2ccccc2)cc1
inactive: K-562 leukemia 103% | MALME-3M melanoma 108% | MDA-MB-231 breast 99.9% | RXF 393 renal 89.9% | SF-268 CNS 102% | SF-295 CNS 107% | SF-539 CNS 108% | UACC-257 melanoma 112% | M14 melanoma 103% | HCT-15 colon 99.8%

Cc1c(C)c(N2C(=O)C=CC2=O)c(C)c(C)c1N1C(=O)C=CC1=O
inactive: K-562 leukemia 77.8% | MALME-3M melanoma 126% | MDA-MB-231 breast 114% | RXF 393 renal 54.7% | SF-268 CNS 110% | SF-295 CNS 109% | SF-539 CNS 114% | UACC-257 melanoma 75.6% | M14 melanoma 86.5% | HCT-15 colon 117%

Cc1cc(N2CCOCC2)nc(N2CCOCC2)n1
inactive: K-562 leukemia 112% | MALME-3M melanoma 107% | MDA-MB-231 breast 114% | RXF 393 renal 118% | SF-268 CNS 100% | SF-295 CNS 113% | SF-539 CNS 97.5% | UACC-257 melanoma 105% | HCT-15 colon 102%

COc1cc(Oc2cc(-c3cccnc3)ccc2NC(=O)Nc2ccc(F)cc2F)cc(OC)c1OC
inactive: K-562 leukemia 96.6% | MALME-3M melanoma 105% | MDA-MB-231 breast 91.5% | RXF 393 renal 97.5% | SF-268 CNS 107% | SF-295 CNS 110% | SF-539 CNS 105% | UACC-257 melanoma 92.6% | HCT-15 colon 111%

C=CC1=C(C(=O)O)N2C(=O)[C@@H](NC(=O)/C(=N\O)c3csc(N)n3)[C@H]2SC1 (stereo in doubt)
inactive: K-562 leukemia 104% | MALME-3M melanoma 111% | MDA-MB-231 breast 105% | RXF 393 renal 117% | SF-268 CNS 108% | SF-295 CNS 104% | SF-539 CNS 95.2% | UACC-257 melanoma 96.3% | M14 melanoma 114% | HCT-15 colon 105%

CCCCn1c(Cc2ccc(Cl)cc2)nc2cc(OC)c(OC)cc2c1=O
inactive: K-562 leukemia 40.3% | MALME-3M melanoma 101% | MDA-MB-231 breast 70.2% | RXF 393 renal 90% | SF-268 CNS 80% | SF-295 CNS 71.1% | SF-539 CNS 105% | UACC-257 melanoma 55.5% | HCT-15 colon 75.4%

COc1ccc(-c2cncn2-c2ccc(-c3nc4cc(OC)c(OC)c(OC)c4s3)cc2)cc1N
inactive: K-562 leukemia 41% | MALME-3M melanoma 57.9% | MDA-MB-231 breast 76.4% | RXF 393 renal 75.8% | SF-268 CNS 93.1% | SF-295 CNS 50% | SF-539 CNS 87.8% | UACC-257 melanoma 71.6% | HCT-15 colon 42.1%

CCN(CC)CCOc1ccccc1-n1c(C)ccc1-c1ccccc1
active: K-562 leukemia -48.1%
inactive: MALME-3M melanoma 89% | MDA-MB-231 breast 102% | RXF 393 renal 84.6% | SF-268 CNS 78.5% | SF-295 CNS 93% | SF-539 CNS 92.7% | UACC-257 melanoma 100% | HCT-15 colon 90.5%

CCCCCCCCCCCCCCCCCC1=NC(C)(C)CN1CCO
inactive: MALME-3M melanoma 11.8%
active: K-562 leukemia -49.5% | MDA-MB-231 breast -61.7% | RXF 393 renal -47.3% | SF-268 CNS -67.1% | SF-295 CNS -2.44% | SF-539 CNS -80.6% | UACC-257 melanoma -10.6% | M14 melanoma -74.7% | HCT-15 colon -55.4%

CCN(CC)CCNc1ccc(Cl)cc1Cl
inactive: K-562 leukemia 104% | MALME-3M melanoma 106% | MDA-MB-231 breast 118% | RXF 393 renal 103% | SF-268 CNS 101% | SF-295 CNS 109% | SF-539 CNS 111% | UACC-257 melanoma 95% | HCT-15 colon 107%

CCC(C)CC(C)C(=O)c1c(O)ccn(OC)c1=O (stereo unspecified)
inactive: K-562 leukemia 69.3% | MALME-3M melanoma 80.7% | MDA-MB-231 breast 61.7% | RXF 393 renal 72.5% | SF-268 CNS 54.2% | SF-295 CNS 87.1% | SF-539 CNS 63.2% | UACC-257 melanoma 97.7% | HCT-15 colon 29.9%

S=c1[nH]nc2sc3ccccc3n12
inactive: K-562 leukemia 107% | MALME-3M melanoma 122% | MDA-MB-231 breast 96.7% | RXF 393 renal 116% | SF-268 CNS 110% | SF-539 CNS 106% | UACC-257 melanoma 111% | M14 melanoma 104% | HCT-15 colon 100%

CCOC(=O)C1=C(C)N2C(=NC3=C(CCC/C3=C\c3ccc(Cl)cc3)C2c2ccc(Cl)cc2)S1 (stereo unspecified)
inactive: MALME-3M melanoma 77% | MDA-MB-231 breast 71.6% | SF-268 CNS 34.7% | SF-539 CNS 41.3% | UACC-257 melanoma 25.7%
active: K-562 leukemia -11.8% | RXF 393 renal -71.7% | M14 melanoma -40.8% | HCT-15 colon -28.7%

CC/C(=C\c1ccc(N(C)C)cc1)c1nc2ccccc2c(=O)[nH]1
inactive: K-562 leukemia 71.4% | MALME-3M melanoma 144% | MDA-MB-231 breast 91.2% | RXF 393 renal 99.6% | SF-268 CNS 92.9% | SF-539 CNS 106% | UACC-257 melanoma 111% | M14 melanoma 121% | HCT-15 colon 99.8%

CN(C)c1ccc2c(c1)/C(=N/O)c1ccccc1-2
inactive: K-562 leukemia 29.7% | MALME-3M melanoma 87.9% | MDA-MB-231 breast 89.8% | RXF 393 renal 81% | SF-268 CNS 78.3% | SF-539 CNS 60% | UACC-257 melanoma 81.6% | M14 melanoma 69.7% | HCT-15 colon 78.7%

Nc1nc(SCc2ccccc2Cl)c(-c2ccccc2)c(SCc2ccccc2Cl)n1
inactive: K-562 leukemia 85.3% | MALME-3M melanoma 110% | MDA-MB-231 breast 109% | RXF 393 renal 115% | SF-268 CNS 105% | SF-539 CNS 114% | UACC-257 melanoma 92.4% | M14 melanoma 95.3% | HCT-15 colon 81.3%

CCCCCCOc1ccc(/C=N/NC(N)=S)cc1
inactive: K-562 leukemia 17.8% | MALME-3M melanoma 17.9% | MDA-MB-231 breast 29.5% | RXF 393 renal 22.6% | SF-268 CNS 47.2% | SF-539 CNS 16.5% | UACC-257 melanoma 48.2% | M14 melanoma 44.6% | HCT-15 colon 33.9%
